Experimental data published in PubChem BioAssay (Tox21).
Inconclusive results are not listed. Activity calls are given as the source filed them. Unless noted, calls come from the whole dose curve; as a rule, active = well fitted curve in the direction sought with a large enough effect in the repeat runs; inconclusive = weak or mixed curves; inactive = no such curve, though single readings can be large; an effect the other way counts as inactive or inconclusive.

How the values were obtained:
[1] = qHTS assay to identify small molecule agonists of the vitamin D receptor (VDR) signaling pathway - cell viability counter screen (AID 743224); note: series mostly up to about 63 µM; nearly all actives have a fitted effect of over 50% in size
Summary of the method: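 In parallel with the bla FRET readout, cytotoxicity toward VDR-bla cells after 16 h compound exposure was assessed by CellTiter-Glo, with luminescence recorded after a 30 min room-temperature incubation.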

[2] = qHTS assay to identify small molecule antagonists of the vitamin D receptor (VDR) signaling pathway - cell viability counter screen (AID 743225); note: nearly all actives have a fitted effect of over 50% in size
Summary of the method: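 Compounds were pinned onto VDR-bla HEK 293T cells together with 1-alpha,25-dihydroxyvitamin D3 at 3 nM final. After 16 h at 37C and 5% CO2 plus the reporter readout, cell viability was measured by CellTiter-Glo luminescence (30 min, room temperature).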

[3] = qHTS assay to identify small molecule agonists of the NFkB signaling pathway (AID 1159509; active = well fitted curve in the direction sought with a large enough effect in the signal ratio in the repeat runs, not every such curve was filed as active; the % refers to the signal ratio; note: series mostly up to about 61 µM)
Summary of the method: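 Agonist activity was read as beta-lactamase-driven FRET change (460 and 530 nm emission, 405 nm excitation) following 1.5 hr substrate loading at room temperature. Beforehand, ME-180 NFkB-bla reporter cells were treated with compounds for 5 hr at 37 C.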

[4] = qHTS assay to identify small molecule agonists of the NFkB signaling pathway - cell viability counter screen (AID 1159515; calls by dose curve; note: series mostly up to about 61 µM; nearly all actives have a fitted effect of over 55% in size)
Summary of the method: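 Plate 2,000 NFkB-bla ME-180 cells/well; incubate overnight. Add compounds, 5 hr at 37 C. Add FRET substrate, 1.5 hr RT. Add CellTiter-Glo, 30 min RT; read luminescence.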

[5] = qHTS assay to identify small molecule agonists of the endoplasmic reticulum stress response signaling pathway (AID 1159516; active = well fitted activation curve with a large enough effect in the signal ratio in the repeat runs, not every such curve was filed as active; the % refers to the signal ratio)
Summary of the method: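 Beta-lactamase expression from the ER stress response element in HeLa reporter cells is quantified with the LiveBLAzer B/G FRET substrate, read at 405 nm excitation after 2 hr at room temperature, following 5 hr compound treatment at 37 C.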

[6] = qHTS assay to identify small molecule agonists of the endoplasmic reticulum stress response signaling pathway - cell viability counter screen (AID 1159517; calls by dose curve; note: series mostly up to about 61 µM; nearly all actives have a fitted effect of over 50% in size)
Summary of the method: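 ESRE-bla HeLa cells (1,500/well) were plated overnight at 37 C and exposed to compounds for 5 hr. After the 2 hr beta-lactamase substrate read, CellTiter-Glo went into the same wells, and luminescence was read after 30 min at room temperature.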

[7] = molecular target: Nuclear receptor ROR-gamma (Homo sapiens) (UniProt P51449); experiment: qHTS assay to identify small molecule antagonists of the retinoid-related orphan receptor gamma (ROR-gamma) signaling pathway (AID 1159521;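 note: CHO cells with doxycycline inducible ROR-gamma driving an RORE luciferase reporter; top concentration of the series differs between compounds; nearly all actives have a fitted effect of over 50% in size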)
Summary of the method: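 Test compounds were applied to Tet-on RORγ CHO cells 2 h ahead of doxycycline hyclate (1 uM final). Luciferase reporter activity was quantified by luminescence after 16 h at 37 C and 5% CO2.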

[8] = qHTS assay to identify small molecule agonists of the AP-1 signaling pathway - cell viability counter screen (AID 1159525; calls by dose curve; note: nearly all actives have a fitted effect of over 55% in size)
Summary of the method: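 Intracellular ATP by Cell Titer Glo luminescence (30 min, RT) in the same ME-180 AP-1-bla wells after the 5 h compound exposure at 37 °C. Normalised to tetra n-octyl ammonium bromide and DMSO controls.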

[9] = qHTS assay to identify small molecule agonists of the AP-1 signaling pathway (AID 1159526; calls by dose curve)
[10] = molecular target: Retinoic acid receptor RXR-alpha (Homo sapiens) (UniProt P19793); experiment: qHTS assay to identify small molecule agonists of the RXR signaling pathway (AID 1159527; calls by dose curve; note: nearly all actives have a fitted effect of over 35% in size)
Chain of Retinoic acid receptor RXR-alpha (Homo sapiens) (P19793 whole entry, looked up): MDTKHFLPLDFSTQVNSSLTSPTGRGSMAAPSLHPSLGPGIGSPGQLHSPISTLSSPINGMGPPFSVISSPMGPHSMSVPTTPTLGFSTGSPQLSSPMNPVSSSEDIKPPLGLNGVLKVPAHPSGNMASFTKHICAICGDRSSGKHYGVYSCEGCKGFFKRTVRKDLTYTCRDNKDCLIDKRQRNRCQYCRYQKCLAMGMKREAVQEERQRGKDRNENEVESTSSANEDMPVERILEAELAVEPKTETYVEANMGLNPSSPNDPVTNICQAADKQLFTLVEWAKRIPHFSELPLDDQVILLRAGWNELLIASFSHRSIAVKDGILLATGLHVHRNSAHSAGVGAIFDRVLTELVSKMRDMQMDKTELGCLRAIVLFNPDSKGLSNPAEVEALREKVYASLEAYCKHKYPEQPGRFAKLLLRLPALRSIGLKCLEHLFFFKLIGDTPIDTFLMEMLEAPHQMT
Summary of the method: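 Using 9-cis retinoic acid as the reference agonist, chemicals were tested in HEK 293T cells […] for 16 hr; substrate loading lasted 2 hr at room temperature.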

[11] = qHTS assay to identify small molecule agonists of the RXR signaling pathway - cell viability counter screen (AID 1159529)
Summary of the method: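 Compounds dissolved in DMSO were pinned onto HEK 293T cells carrying a beta-lactamase reporter under RXR-alpha control and incubated 16 hr. Cytotoxicity was then quantified by CellTiter-Glo luminescence.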

[12] = qHTS assay to identify small molecule antagonists of the retinoic acid receptor (RAR) signaling pathway (AID 1159552; note: nearly all actives have a fitted effect of over 50% in size)
Summary of the method: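 Test chemicals and DMSO controls were pin-transferred onto C3RL4 cells a day after seeding; retinol (1 uM final) followed at once. Luminescent reporter output was quantified after 6 hr of co-incubation and 30 min with detection reagent.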

[13] = qHTS assay to identify small molecule agonists of the retinoic acid receptor (RAR) signaling pathway (AID 1159553)
Summary of the method: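 Compounds dissolved in DMSO were pinned onto C3RL4 cells seeded the previous day, and plates were held 6 hr at 37 C. RARE-driven luciferase output was then read by luminescence.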

[14] = qHTS assay to identify small molecule antagonists of the retinoid acid receptor (RAR) signaling pathway - cell viability counter screen (AID 1159551); note: nearly all actives have a fitted effect of over 35% in size
Summary of the method: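 Viability of C3RL4 cells is quantified from ATP by luminescence after 6 h treatment at 37 C with compounds and 1 uM retinol.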

[15] = qHTS assay to identify small molecule antagonists of the retinoid-related orphan receptor gamma (ROR-gamma) signaling pathway - cell viability counter screen (AID 1159520); note: nearly all actives have a fitted effect of over 50% in size
Summary of the method: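 Cytotoxicity was read from cellular ATP (CellTiter-Glo luminescence) after 16 hr at 37 C with 1 uM doxycycline induction. The inducer was added 2 hr after compound transfer to Tet-on ROR gamma CHO cells.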

[16] = qHTS assay to identify small molecule antagonists of the estrogen related receptor (ERR) signaling pathway - cell viability counter screen (AID 1224818);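 note: series mostly up to about 46 µM; viability measured after 17.5 h of compound exposure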
Summary of the method: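 Cytotoxicity check run alongside the ERR antagonist screen: cells exposed to test compounds 17.5 h at 37 C, viability taken as CellTiter-Fluor fluorescence intensity.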

[17] = qHTS assay to identify small molecule antagonists of the estrogen related receptor (ERR) signaling pathway (AID 1224819)
Summary of the method: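 ERR reporter cells were plated at 2,000 cells/well and left 6 h at 37 C/5% CO2 before pin-tool transfer of compounds in DMSO. After 18 h at 37 C, One-Glo was added and luminescence was read 30 min later at room temperature.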

[18] = qHTS assay to identify small molecule agonists of the estrogen related receptor (ERR) signaling pathway (AID 1224820)
Summary of the method: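 After 6 h plating (2,000 cells/well) and 18 h compound treatment at 37 C, ERR cells were lysed with One-Glo and luminescence read after 30 min at room temperature.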

[19] = test system: estrogen-related receptor alpha (ERRalpha) with PGC-1alpha coactivator, human; experiment: qHTS assay to identify small molecule antagonists of the estrogen related receptor signaling pathway with the pleiotropic PPARgamma coactivator (PGC) (AID 1224821; calls by dose curve)
Summary of the method: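 Luminescence from One-Glo luciferase reagent (30 min, room temperature) measured after 18 h compound treatment at 37 °C. Cells carry the PGC/ERR reporter and were seeded 6 h prior to dosing.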

[20] = qHTS assay to identify small molecule antagonists of the estrogen related receptor signaling pathway with the pleiotropic PPARgamma coactivator (PGC) cell viability counter screen (AID 1224822;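 note: series mostly up to about 46 µM; viability read after 17.5 h compound exposure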)
Summary of the method: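 Viable cell signal (CellTiter-Fluor, 30 min, 37 C/5% CO2) was measured in PGC/ERR cells after a 17.5 h compound incubation.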

Measured: Potency

COCCOCCOCCOCCOCCO
inactive: [1] | [2] | [3] | [4] | [5] | [6] | [7] | [8] | [9] | [10] | [11]

Nc1ccc([N+](=O)[O-])c(N)c1
not listed: [2] | [14] | [15] | [16] | [17] | [18] | [19] | [20]
inactive: all other assays above

C=COCCOCCOCCOC=C
inactive: [1] | [3] | [4] | [5] | [6] | [7] | [8] | [9] | [10] | [11] | [14]

COc1cc(C(=S)N2CCOCC2)cc(OC)c1OC
not listed: [12] | [13] | [15] | [16] | [17] | [18] | [19] | [20]
inactive: all other assays above

Cc1cccc(C)c1OCC(C)N (stereo not drawn)
not listed: [5] | [11] | [12] | [13]
inactive: all other assays above

Cc1ccsc1/C=C/C1=NCCCN1C
inactive: [1] | [2] | [3] | [4] | [6] | [15] | [7] | [9] | [10] | [11]

COC(=O)CCCCCCCC(=O)OC
not listed: [1] | [5] | [13] | [16] | [17] | [18] | [19] | [20]
inactive: all other assays above

O=C(OCC(COC(=O)c1cccnc1)(COC(=O)c1cccnc1)COC(=O)c1cccnc1)c1cccnc1
inactive: [1] | [2] | [3] | [4] | [6] | [15] | [7] | [9] | [10] | [14] | [12]

CN1C(C)(C)CCCC1(C)C
not listed: [5] | [12] | [16] | [17] | [18] | [19] | [20]
inactive: all other assays above

CN(CCOc1ccc(NS(C)(=O)=O)cc1)CCc1ccc(NS(C)(=O)=O)cc1
inactive: [3] | [4] | [6] | [15] | [7] | [8] | [9] | [10] | [11] | [16] | [20]

O=P(O)(O)OP(=O)(O)O
not listed: [11] | [14] | [15] | [16] | [17] | [18] | [19] | [20]
inactive: all other assays above

Cc1cccc(OCC(O)CNC(C)(C)C)c1C (stereo not drawn)
not listed: [5] | [12] | [13] | [16] | [17] | [18] | [19] | [20]
inactive: all other assays above
